Rows were chosen to be rich in hits. Some 3% of all compounds tested hit in one or more screens of this group.
Caspase-1 inhib – qHTS Assay for Allosteric/Competitive Inhibitors of Caspase-1. P29466. Caspase-1 enzyme, Ac-WEHD-AFC fluorogenic rate. Potency, µM (series often up to 57.5 µM), for inactives: top-dose activity change, negative = inhibition, usual class: inhibitors. 75,000 tested, 0.03% active. AID 900, 2007;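 further: plate controls were vehicle for no effect and no substrate for full effect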
15-hLO inh – qHTS Assay for Inhibitors of 15-hLO (15-human lipoxygenase) | Polyunsaturated fatty acid lipoxygenase ALOX15 (Homo sapiens), P16050 | purified 15hLO-1, xylenol orange hydroperoxide absorbance | Potency, µM (highest dose often 57.1 µM), for the others: at the top dose activity change, negative = inhibition, usual class: inhibitors | 74,000 tested, 1.4% active; further: on the % scale 0 is the no-effect control and ±100 the full control effect; nearly all actives have a fitted effect of over 55% in size
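Readout: Fe(III)-xylenol orange absorbance, 573-to-405 nm ratio as reaction progress. Enzyme 40 nM purified human 15hLO-1, substrate 50 uM arachidonic acid, 6 min RT after 15 min compound preincubation; Hepes pH 7.5 buffer with Triton X-100.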
HEK293 cAMP cs – qHTS Assay for Agonists of the Thyroid Stimulating Hormone Receptor: Activators of Intracellular cAMP Concentrations in Parental HEK 293; parental HEK293 CNG cAMP sensor, membrane potential fluorescence; Potency, µM (doses to about 57.1 µM), inactives show at the highest dose activation, most hits filed as activators; 73,000 tested, 2.5% active; AID 938, 2007; further: % of control where 0% means no effect; nearly all actives have a fitted effect of over 55% in size
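Parental HEK 293 cells stably expressing a modified CNG channel (no TSHR) report cAMP rise as membrane depolarization. Membrane potential dye with 100 uM RO 20-1724 was loaded for 60 min at room temperature, then compound added for 30 min; fluorescence read at 590 nm.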
Casp7 inh – qHTS Assay for Allosteric/Competitive Inhibitors of Caspase-7; P55210; recombinant caspase-7, Ac-DEVD-AFC fluorescence rate; Potency, µM (doses to about 57.5 µM), for inactives: at the highest dose activity change, negative = inhibition, most hits filed as inhibitors; 75,000 tested, 0.02% active; AID 889, 2007; active means well fitted inhibition curve with a large enough effect in the main read-out, with a control signal flat, not every such curve was filed as active; inconclusive means small, poorly fitted or top-dose-only effect, or a change in a side signal; further: % of control where 0% means no effect
TSHR agonist – qHTS Assay for Agonists of the Thyroid Stimulating Hormone Receptor; HEK293-CNG-TSHR cells (CNG channel as cAMP sensor), membrane potential dye, cAMP; Potency, µM (titrated, usually from 57.1 µM), for inactives: top-dose activation, hits mostly activators; 73,000 tested, 0.48% active; active means well fitted activation curve with a large enough effect in the main read-out, with a control signal flat, not every such curve was filed as active; inconclusive means small, poorly fitted or top-dose-only effect, or a change in a side signal; inactive means no such curve, though single readings can be large or run the other way; % of control where 0% means no effect;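 further: the control signal comes from parental cells without the receptor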
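HEK 293 cells stably expressing TSHR and a cAMP-gated CNG channel; parental CNG-only cells as counterscreen. Cells preloaded 60 min with membrane potential dye plus 100 uM RO 20-1724, then compound 30 min; fluorescence read at 590 nm.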
15-hLO-2 inh – qHTS Assay for Inhibitors of 15-hLO-2 (15-human lipoxygenase 2) | Polyunsaturated fatty acid lipoxygenase ALOX15B (Homo sapiens), O15296 | purified 15hLO-2, xylenol orange hydroperoxide absorbance | Potency, µM (highest dose often 57.1 µM), without a hit: at the highest dose activity change, negative = inhibition, hits mostly inhibitors | 110,000 tested, 0.56% active | AID 881, 2007; further: on the % scale 0 is the no-effect control and ±100 the full control effect; nearly all actives have a fitted effect of over 60% in size
Target sequence (O15296 whole entry, looked up): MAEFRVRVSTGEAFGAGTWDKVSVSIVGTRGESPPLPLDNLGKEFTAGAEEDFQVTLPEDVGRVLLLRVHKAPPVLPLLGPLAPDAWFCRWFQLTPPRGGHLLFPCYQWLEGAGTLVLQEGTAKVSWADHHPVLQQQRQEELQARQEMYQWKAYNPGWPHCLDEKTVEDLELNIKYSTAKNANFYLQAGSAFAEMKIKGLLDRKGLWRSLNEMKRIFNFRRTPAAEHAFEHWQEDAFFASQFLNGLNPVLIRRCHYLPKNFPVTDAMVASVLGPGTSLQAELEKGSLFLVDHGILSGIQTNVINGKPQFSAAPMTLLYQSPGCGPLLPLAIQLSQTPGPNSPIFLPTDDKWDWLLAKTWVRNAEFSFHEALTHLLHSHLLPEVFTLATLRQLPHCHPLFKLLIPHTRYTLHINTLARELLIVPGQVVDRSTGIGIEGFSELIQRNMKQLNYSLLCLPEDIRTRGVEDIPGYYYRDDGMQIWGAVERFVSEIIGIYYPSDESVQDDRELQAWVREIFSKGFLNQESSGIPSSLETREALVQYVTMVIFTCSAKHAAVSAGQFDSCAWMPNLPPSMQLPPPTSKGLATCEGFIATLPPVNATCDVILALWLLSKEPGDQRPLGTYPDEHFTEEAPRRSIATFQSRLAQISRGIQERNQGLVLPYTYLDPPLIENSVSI
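Screening format was qHTS against 50 nM purified 15hLO-2 in Hepes pH 7.5 with detergent. Activity follows hydroperoxide formation from 45 uM arachidonic acid, measured as 573:405 nm absorbance ratio of the ferric-xylenol orange complex.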
The depositor's hits bear a star; ? = inconclusive; . = no result given; ! = not confirmed by another sample; [ ] = dose if it differs, or a comment. Unless noted, the call rests on the fitted dose curve; in most records, active means well fitted curve in the direction sought with a large enough effect; inconclusive means small, poorly fitted or top-dose-only effect, or another doubt; inactive means no such curve, though single readings can be large; an effect the other way counts as inactive or inconclusive. Potency means the concentration at half of the fitted maximal effect.

SMILES	Caspase-1 inhib	15-hLO inh	HEK293 cAMP cs	Casp7 inh	TSHR agonist	15-hLO-2 inh
CCC/C=C(\CCC)C(NP(=O)(c1ccccc1)c1ccccc1)c1ccc(-c2ccccc2)cc1 (stereo not drawn)	-0.7%	.	28.3%	1.8%	1.2%	35.0%
COc1ccc(-c2cc(C(=O)O)c3c(C)nn(-c4ccccn4)c3n2)cc1	.	.	.	.	.	32.5%
O=C(C1CC1c1ccccc1)N1CCN(c2cccc(Cl)c2)CC1 (stereo not drawn)	-2.2%	-22.1%	31.6µM*	-2.3%	?	5.5%
CC1CCC2C(=O)N3C(CCC(C)[C@@H]3c3cccc(N4CCOCC4)c3)C(=O)N2C1c1cccc(N2CCOCC2)c1 (stereo partly drawn)	-2.0%[11.5 µM]	5.1%[11.4 µM]	2.0%[11.4 µM]	-1.0%[11.5 µM]	-0.7%[11.4 µM]	.
CC(=O)C(Sc1nn(C)c(=S)s1)C(=O)Nc1ccccc1 (stereo not drawn)	0.8%	7.94µM*	20µM*	-0.5%	?	?
C=CCn1c2ccccc2c2nnc(SCN3C(=O)c4ccccc4C3=O)nc21	-6.1%	-23.2%[11.4 µM]	24.7%[11.4 µM]	-2.3%	.	-20.4%
COc1cccc(OC)c1C(=O)Nn1c(C2CCC2)nc2ccccc2c1=O	-0.4%	-4.8%	25.1µM*	1.3%	?	-9.0%
O=C1C2C3CCCC3=C3CCCC3C2C(=O)N1c1ccc(F)cc1 (stereo not drawn)	?	3.16µM*	?	-17.4%	?	4.7%
COc1ccc(CNc2ncncc2-c2ccc3c(c2)OCO3)c(OC)c1	-1.6%	10.7%	?	-3.3%	?	61.9%
COC(=O)[C@@]1(Cc2ccccc2)[C@H]2c3cc(C(=O)N4CCCC4)n(Cc4ccc(OC)c(OC)c4)c3C[C@H]2CN1C(=O)c1ccccc1	-3.7%	.	3.16µM*	-6.6%	?	-2.7%
CCCCOCCOCCOCc1cc2c(cc1CCC)OCO2	-0.2%	0.2%	31.6µM*	-0.5%	?	-10.1%
CN1CCN(CCc2nc3cc(NC(=O)COc4ccccc4)ccc3n2C)CC1	-1.6%	-3.9%	6.9%	0.7%	20.8%	12.3%
O=C(Nc1nc2ccccc2n1CCOc1ccc(Cl)cc1)c1ccco1	-1.7%	-3.8%	25.1µM*	-5.6%	?	15.6%
CCOc1cc(C2CC(=O)N3CN(C4CCCCC4)CSC3=C2C#N)ccc1O (stereo not drawn)	-1.5%	?	17.8%	-4.1%	4.7%	?
O=c1c(-c2cc(F)cc(F)c2)nc2cnc(N3CCNCC3)nc2n1-c1ccccc1	.	1.7%	-8.0%	?	-7.6%	32.5%
CS(=O)(=O)CCCCN=C=S	3.3%	13.9%	.	0.9%	.	-2.5%
Cc1cccc(OCCn2c(S(=O)(=O)O)nc3ccccc32)c1	.	.	.	.	.	-3.9%
CC(C)(Oc1ccc(-c2ccco2)cc1)C(=O)O	-2.6%	1.9%	?	0.2%	?	-13.8%
O=C(Nc1ccc(N2CCCC2)cc1)C(Cl)c1ccccc1 (stereo not drawn)	.	.	.	.	.	12.6µM*
CCc1nnc(N2CCN(c3ncnc4c3oc3ccccc34)CC2)s1	0.3%	-8.7%	7.9%	0.8%	14.8%	4.6%
CN(C)C(=O)c1ccc(-c2cncnc2-n2ccnc2)cc1	-1.7%	?	?	-2.9%	?	-5.7%
CN1CCc2nc(N)nc(-c3nc(N)nc4c3CN(C)CC4)c2C1	-0.4%[11.5 µM]	-13.3%[11.4 µM]	2.6%[11.4 µM]	-2.2%[11.5 µM]	3.6%[11.4 µM]	-9.0%[11.4 µM]
CCOC(=O)CSc1cc(=O)n(CC)c2ccccc12	.	.	.	.	.	-2.8%
c1ccc(-n2nnnc2SCc2cccc3nsnc23)cc1	-1.9%	-1.8%	20µM*	-5.5%	?	-7.4%
COc1ccc2oc(-c3ccccc3)c(OC)c(=O)c2c1	-4.7%	14.8%[25.6 µM]	39.8µM*	0.2%	?	-4.4%
SMILES	Caspase-1 inhib	15-hLO inh	HEK293 cAMP cs	Casp7 inh	TSHR agonist	15-hLO-2 inh
N#CC1=C2SCN(Cc3ccco3)CN2C(=O)CC1c1ccc(Cl)cc1 (stereo not drawn)	-5.3%	12.6µM*	13.2%	-12.6%	20.2%	?
O=C1CC(c2ccc3c(c2)OCO3)c2cc(O)ccc2O1 (stereo not drawn)	.	.	.	.	.	-29.0%[0.0915 µM]
O=C(Nc1ccc(F)cc1)N(Cc1ccco1)Cc1cc2cc3c(cc2[nH]c1=O)OCO3	-10.3%	-26.9%	25.1µM*	-6.2%	?	1.6%
CCCCC(c1nnnn1C1CCCC1)N1CCN(C2CCCCC2)CC1 (stereo not drawn)	-0.5%	-34.8%	2.51µM*	1.2%	?	6.2%[2.29 µM]
c1ccc2nc3c(nc2c1)c1ccccc1n3CCN1CCOCC1	-12.2%	-28.1%	21.5%	-12.7%	15.8µM*	-1.6%
COc1ccc(-c2nnc3sc(CN4C(=O)c5ccccc5C4=O)nn23)cc1	0.8%	7.1%	12.0%	0.2%	15.8µM*	-4.0%
C#CCCCCCCCCCCCC(O)CC(O)CO (stereo not drawn)	-2.1%	0.3%	.	-2.5%	.	-7.1%
CC(C)=CCC(C)(C)C1OCCN1C(=O)Nc1ccccc1 (stereo not drawn)	-0.5%	-8.9%	24.1%	-0.7%	10µM*	6.3%
CC(C)C[C@@H](CC(=O)N[C@H](CC(=O)N[C@@H]1CCCC[C@H]1C(=O)N[C@H](CC(=O)N[C@@H](CCC(=O)O)CC(=O)O)Cc1c[nH]c2ccccc12)C(C)C)NC(=O)[C@@H]1CCCC[C@H]1N	.	.	-1.9%	.	0.5%	.
Cc1ccc(-n2ncc(C#N)c2/N=C/N2CCCCCC2)cc1	-1.1%	-1.4%	31.6µM*	-10.5%	?	3.3%
COC(=O)[C@@]1(Cc2ccccc2)[C@H]2c3cc(C(=O)N4CCCC4)n(Cc4ccccn4)c3C[C@H]2CN1C(=O)c1ccccc1	-1.7%	.	3.16µM*	-2.9%	?	-4.0%
N#CC1=C(N)OC(c2ccccc2)=C(C#N)C1c1ccc2c(c1)OCO2 (stereo not drawn)	-7.4%	31.6µM*	25.1%	-6.1%	8.4%	-15.1%
COc1ccccc1N1CCN(CCCNc2cc(=O)n(C)c(=O)n2C)CC1	-1.6%	-15.5%[25.6 µM]	12.6µM*!	5.4%	?	18.6%
C=CCn1c(=N)c(C(=O)NCCCOC)cc2c(=O)n3cccc(C)c3nc21	.	1.26µM*	2.3%	?	-13.2%	-11.3%
CO[C@@H]1COC(=O)C/C=C\[C@@H](C)[C@H](OC)COC(=O)C/C=C\[C@H]1C	-1.0%[11.5 µM]	-3.7%[11.4 µM]	11.2%[11.4 µM]	-2.1%[11.5 µM]	-2.0%[11.4 µM]	.
CC1(C)NC(=O)N(CCOCCOc2c(Cl)cc(Cl)cc2Cl)C1=O	.	.	.	.	.	0.8%

Screening results as filed in PubChem BioAssay.
